BioA inh = M. tuberculosis BioA enzyme inhibitors, primary screen, biochemical, plate reader, single point, HTS; actives 0.096% (n = 360,000); purified M. tuberculosis BioA enzyme; inhibition, % at 9.99 µM; 7,8-diaminopelargonic acid synthase BioA (Mycobacterium tuberculosis); in the data active = inhibition above about 40%; inconclusive = no clear call, values can overlap the other calls
TcdB GH inh = TcdB glycohydrolase inhibitors, primary screen, biochemical, single point, plate reader. Toxin B (Clostridioides difficile), P18177. TcdB glycohydrolase enzymatic assay. inhibition, % at 9.99 µM. actives 0.24% (n = 350,000). AID 652162, 2013; in the data active = inhibition above about 10%
PrP UTR inh = inhibition of PrP 5' UTR reporter expression. cell-based PrP 5' UTR mRNA reporter, plate reader. inhibition, % (no concentration beside the values). actives 0.35% (n = 340,000). AID 488862, 2010; in the data active = inhibition above about 52%; also: 0 = median of the neutral control wells
Yp Topo-I inh = Yersinia pestis topoisomerase I inhibitors, primary screen, biochemical, cleavage product accumulation, plate reader, single point | DNA topoisomerase I (Yersinia pestis CO92) | Y. pestis Topo-I cleavage product accumulation | actives 0.064% (n = 360,000) | activity, % at 10 µM | AID 504884, 2011; in the data active = activity above about 50%, passing the limit was not always enough; inconclusive = no clear call, values can overlap the other calls
PrP 5UTR single = prion 5' UTR mRNA inhibition, cherry-pick retest | cell-based prion protein 5' UTR reporter, plate reader | shares compounds with PrP UTR inh | inhibition, % at 2.5 µM | actives 48% (n = 1,100); in the data active = inhibition above about 54%; inconclusive = no clear call, values can overlap the other calls
Numbers without * were called inactive; ? = inconclusive; / = not tested or not shown. Sampled rows, rich in hits. Any-hit rate of the full collection: about 0.57%.

SMILES	BioA inh	TcdB GH inh	PrP UTR inh	Yp Topo-I inh	PrP 5UTR single
COc1cc(C(=O)N2CCN(c3cccc(C)c3C)CC2)cc(OC)c1OC	-0.2	2.1	60.3*	-2.3	74.2*
CCSc1nc(-c2ccccc2)nc(C(Cl)Cl)n1	-0.3	0.6	63.2*	21.9	79.1*
COc1ccc2cc3c(N)nn(C(=O)c4ccc(F)cc4)c3nc2c1	/	2.1	15.0	-6.1	/
COc1ccc2c3c(n(C)c2c1)[C@@H](CO)N(S(C)(=O)=O)CC31CN(C(=O)C2CCCC2)C1	/	0.0	/	/	/
Cc1ccc(C(=O)Nc2ncc([N+](=O)[O-])s2)cc1	0.4	21.3*	71.0*	-6.0	72.6*
CCc1ccc(-c2cc(C(=O)Nn3cnnc3)c3ccccc3n2)cc1	/	1.0	69.6*	1.7	61.2*
Nc1c(Cl)ncnc1NCc1cccnc1	7.8	1.5	1.0	-1.8	/
CCCCC(c1nnnn1CC1CCCO1)N1CCN(Cc2ccccc2)CC1 (stereo unspecified)	6.3	/	-19.2	10.1	/
CC(=O)N(C)C[C@@H]1Oc2cc(-c3ccccc3C)ccc2S(=O)(=O)N([C@@H](C)CO)C[C@@H]1C	2.2	0.4	/	/	/
Cc1noc(C)c1NC(=O)Nc1ccc2c(c1)C(=O)N([C@H](C)CO)C[C@H](C)[C@H](CN(C)Cc1ccc3c(c1)OCO3)O2	-2.3	0.6	/	/	/
C[C@@H]1CN([C@@H](C)CO)C(=O)c2cc(-c3ccccc3)cnc2O[C@@H]1CN(C)C(=O)Cc1cccnc1	-0.8	-1.8	/	/	/
CC(=O)N/N=C(\C)c1ccc2c(c1)OCCO2	/	0.5	-9.2	-1.4	/
Cc1cccc(C(=O)NCN2CCN(c3ccccc3C#N)CC2)c1	-1.4	-0.4	81.6*	0.4	-37.9
O=C(Cc1ccccn1)N1CC2(C1)[C@@H](c1ccccc1)[C@@H](CO)N2C(=O)c1ccccc1	/	0.6	/	/	/
O=c1cc(-c2ccc(O)cc2)oc2ccc3ccccc3c12	-1.8	0.1	78.1*	0.9	72.8*
Cc1nc2c(-c3ccc(F)cc3)cnn2c(N)c1-c1ccccc1	0.5	-1.2	68.0*	-20.2	44.1
CC[C@@]1(C(=O)OC)N[C@H](CN(C)C(=O)Nc2ccc(F)cc2)[C@@H]2C(=O)N(Cc3ccccc3)C(=O)[C@@H]21	0.0	0.4	70.2*	-6.5	-7.7
CCCNC(=O)N1CC2(CN(Cc3nccs3)C2)c2c([nH]c3cc(OC)ccc23)[C@H]1CO	/	-1.2	/	/	/
CCOC(=O)N(C)c1ccc(C(O)(C(=O)OC)C(F)(F)F)cc1 (stereo unspecified)	-3.0	/	-11.5	-3.8	/
Cc1ccc(NC(=O)CN(C)C(=O)C2COc3ccccc3O2)cc1 (stereo unspecified)	/	1.0	75.3*	-3.3	-8.7
CN1C(=O)c2cc(NC(=O)c3cscn3)ccc2OC[C@H]2O[C@H](CC(=O)N3CCCCC3)CC[C@@H]21	-1.5	-0.5	/	/	/
COC(=O)C(O)(c1ccc(N(C)C)cc1)C(F)(F)F (stereo unspecified)	1.4	1.0	66.0*	-4.5	10.9
Cc1ccccc1-c1nc(-c2ccccn2)no1	/	0.4	70.3*	17.1	?
COc1ccc(CN(C)C[C@H]2Oc3ccc(NS(C)(=O)=O)cc3CC(=O)N([C@@H](C)CO)C[C@H]2C)cc1	1.8	-1.0	/	/	/
CCCCCCN1C=CC(=C2C(=O)c3ccccc3C2=O)C=C1	0.3	1.3	72.0*	-6.2	71.6*
SMILES	BioA inh	TcdB GH inh	PrP UTR inh	Yp Topo-I inh	PrP 5UTR single
COC(=O)CSc1n[nH]c(=S)s1	-1.3	0.6	-30.7	-8.1	/
CCCCn1c(-c2ccsc2)nc2c1c(=O)[nH]c(=O)n2CCC	0.7	/	-3.0	0.3	/
Cc1cccc(-c2nnc3n2N=C(c2ccccc2)CS3)c1	-0.4	/	-5.0	24.5	/
CC(C)(C)NC(=S)N1CCC(C(=O)c2ccc(Cl)cc2)CC1	7.4	3.0	55.7*	-5.1	11.9
Cc1ccc2nc(NC(=O)c3ccccn3)sc2c1	-1.3	1.9	88.7*	2.4	86.2*
NC(=O)c1cc2c3ccccc3ccn2c1-c1ccccc1	-0.9	-4.8	71.5*	1.8	90.3*
Cc1ccc(C(=O)Nc2ncc(Cc3ccc(SC(F)F)cc3)s2)cc1	-0.4	1.7	62.3*	-11.4	88.8*
Cc1noc(C)c1NC(=O)N(C)C[C@H]1OCCCC[C@H](C)Oc2ccc(NS(=O)(=O)c3cn(C)cn3)cc2C(=O)N([C@@H](C)CO)C[C@H]1C	0.7	/	/	/	/
COc1cc(C2c3cc4c(cc3CC3COC(=O)N32)OCO4)cc(OC)c1OC (stereo unspecified)	/	2.6	58.0*	3.8	90.9*
Cc1ccc2nc(-c3ccccc3)nn2c1	-0.5	1.1	61.2*	3.0	?
Cc1n[nH]c(C)c1S(=O)(=O)N1CCCC(C(=O)NCc2ccc(F)cc2)C1 (stereo unspecified)	/	-2.5	83.7*	-12.3	3.4
CN1c2ccc(-c3ccccc3)cc2[C@H]2[C@H](CCN2C(=O)CN2CCOCC2)[C@@H]1CO	5.5	-0.8	/	/	/
CCOC(=O)c1ccc(N2C(=O)c3n[nH]c(C)c3C2c2ccc(OC)cc2)cc1 (stereo unspecified)	18.1	/	-6.2	10.0	/
CC(C)(C)C(=O)Nc1ccc(NC(=O)c2ccco2)nc1	-0.5	2.9	88.3*	7.8	93.8*
Cc1cccc(CSC(=N)N)c1	/	-1.0	52.5*	-0.6	3.2
Cc1noc(C)c1NC(=O)N(C)C[C@@H]1Oc2ccc(NS(C)(=O)=O)cc2CC(=O)N([C@H](C)CO)C[C@@H]1C	-1.8	/	/	/	/
O=C(Nc1nnc(-c2cccs2)s1)c1cccc(F)c1	14.8	1.4	74.1*	-6.9	-44.5
CCCOc1ccc2cc(-c3ccccn3)c(=O)oc2c1	-0.8	0.0	77.8*	-1.9	57.0*
O=C(Nc1ccc(-c2nc3ccccc3s2)cc1)C1=COCCO1	-0.7	/	73.1*	-8.9	65.6*
COC(=O)c1ccc(COc2ccccc2/C=N/Nc2cccc(C(=O)O)c2)cc1	/	-7.3	76.7*	20.6	-34.3
COc1ccc(-c2nsc3c(N4CCCCC4C)ncnc23)cc1 (stereo unspecified)	/	1.2	87.3*	-5.2	82.7*
C[C@H](NC(=O)C[C@@H]1C=C[C@H](NC(=O)C2CCOCC2)[C@H](CO)O1)c1ccccc1	-4.5	-6.6	/	/	/
COc1ccc(C(=O)CCC(=O)NCCc2ccccc2F)cc1	0.3	0.8	-5.1	2.7	/
Cc1cc(C)c2c(N)c(C(=O)c3ccccc3)oc2n1	2.0	/	-18.8	-4.3	/
COc1cc2c(c(OC)c1OC)-c1ccc(SC)c(=O)cc1C(NC(=O)c1ccccc1)CC2 (stereo unspecified)	/	3.4	55.6*	15.8	83.5*
CCN(CC)C(=O)c1ccc(NC(=O)c2cccc(C(F)(F)F)c2)cc1	0.4	1.4	78.1*	-8.5	-11.8

Compound activity as filed in PubChem BioAssay.
